PNC inhibitor = blocks assembly of the perinucleolar compartment; PC3M PTB-GFP, PNC prevalence imaging, 16 h; stronger effect = lower value; activity change (PNC), negative = inhibition, % at 10 µM; 3.1% of 140,000 active; AID 2417;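 active = readout at or below -70, meaning at least 70% loss of cells showing the perinucleolar compartment, a nuclear body marking cancer cells; inconclusive = readout between -30 and a set limit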
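Compounds are pinned in duplicate onto adhered PC3M cells stably expressing GFP-tagged PTB and incubated 16 h at 37 C. Cells are then fixed, nuclei stained with Hoechst, and PNC-positive cells counted.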
ALDH1A1 inh = ALDH1A1 (human) enzyme inhibition; Potency, µM (series often up to 75.3 µM), actives largely listed as inhibitors; P00352; AID 1030; Purified ALDH1A1, NADH fluorescence, propionaldehyde substrate; 7.3% of 220,000 active
Lamin A splicing = LMNA splicing modulation. 0.01% of 200,000 active. Potency, µM (titrated, usually from 46.1 µM), most hits filed as inhibitors. HeLa LMNA splicing GFP/RFP minigene ratio, 48 h; active = well fitted inhibition curve with a large enough effect in the signal ratio, with a control signal flat, not every such curve was filed as active; inconclusive = small, poorly fitted or top-dose-only effect, or effect the other way, or a change in a side signal; the % refers to the signal ratio
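Read-out is the ratio of GFP to DsRed2 object intensity, acquired by 488 nm laser-scanning cytometry on HeLa lamin A-EGFP minigene reporter cells. Compound incubation 48 hrs at 37 °C in Opti-MEM with 2% FBS; DMSO 0.5% final.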
KinaseGlo FLuc = blocks Kinase-Glo luciferase, a counter-screen artifact | 0.28% of 200,000 active | Q27757 | Kinase-Glo luciferase, ATP luminescence, 8 min | Potency, µM (titrated, usually from 38.3 µM), actives largely listed as inhibitors; active = well fitted inhibition curve with a large enough effect; inconclusive = small, poorly fitted or top-dose-only effect; also: nearly all actives have a fitted effect of over 60% in size
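Light output from Kinase-Glo luciferase with luciferin and 10 uM ATP in 50 mM imidazole pH 7.2, KCl, MgCl2, Tween 20, BSA; compound pin-delivered, 8-min ambient incubation, then luminescence read.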
IMPase cell inh = membrane-permeable compound that blocks inositol monophosphatase; CHO-M1 cells, IP1 accumulation, HTRF TR-FRET ratio; inhibition (IP1 accumulation), % at 46.1 µM; 120,000 tested, under 10 active; AID 901; active = well fitted curve in the direction sought with a large enough effect in the signal ratio, not every such curve was filed as active; inconclusive = small, poorly fitted or top-dose-only effect, or a change in a side signal; inactive = no such curve, though single readings can be large or run the other way; the % refers to the signal ratio;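 also: cells stimulated with carbachol in lithium chloride buffer; higher means more IMPase inhibition seen as more IP1 and lower FRET ratio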
Target sequence (P97697 whole entry, looked up): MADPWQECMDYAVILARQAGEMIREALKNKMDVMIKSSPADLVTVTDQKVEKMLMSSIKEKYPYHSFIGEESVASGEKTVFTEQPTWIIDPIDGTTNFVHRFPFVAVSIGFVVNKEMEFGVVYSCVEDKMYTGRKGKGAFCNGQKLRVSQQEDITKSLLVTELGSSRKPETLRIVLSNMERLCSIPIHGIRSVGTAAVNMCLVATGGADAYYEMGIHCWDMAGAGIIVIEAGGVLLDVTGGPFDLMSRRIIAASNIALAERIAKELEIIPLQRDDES
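CHO-M1, 2000 cells/well, cultured 16–30 h; cpd up to 46 uM; carbachol (50 uM solution, stimulation buffer w/ 50 mM LiCl, pH 7.4), 30 min 37C; IP-One TR-FRET, 10 min RT; Ex 320/Em 665, 620; Hill-fit AC50.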
HPGD block = HPGD (human) dehydrogenase inhibition; P15428; purified HPGD, NADH fluorescence kinetic, PGE2 substrate; Potency, µM, hits mostly inhibitors; 4.3% of 150,000 active; AID 894
Target sequence (P15428 whole entry, looked up): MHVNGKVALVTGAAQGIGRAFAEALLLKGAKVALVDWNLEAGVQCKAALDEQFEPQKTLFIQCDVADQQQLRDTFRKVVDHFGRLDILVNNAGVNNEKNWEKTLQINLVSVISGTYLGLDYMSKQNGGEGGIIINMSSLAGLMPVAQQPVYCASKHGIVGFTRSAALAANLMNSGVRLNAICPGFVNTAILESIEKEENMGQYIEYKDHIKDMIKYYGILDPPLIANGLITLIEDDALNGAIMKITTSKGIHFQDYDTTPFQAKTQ
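20 nM HPGD preincubated 15 min at room temperature with compound in 50 mM Tris-HCl pH 8, 0.01% Tween 20. Started with 1 mM NAD+ and 30 uM prostaglandin E2; NADH fluorescence (360/450 nm) read 5 times over 30-s intervals, last minus first.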
Numbers stand for hits; n = inactive; u = inconclusive; x = no result shown; [ ] = another dose, or the depositor's remark. Shown are actives, neighbours in structure and some others; about 10% of the full set was active somewhere. Unless noted, calls follow the shape of the dose curve; as a rule, active = well fitted inhibition curve with a large enough effect (not every such curve was filed as active); inconclusive = small, poorly fitted or top-dose-only effect, or another doubt; inactive = no such curve, though single readings can be large or run the other way.

SMILES	PNC inhibitor	ALDH1A1 inh	Lamin A splicing	KinaseGlo FLuc	IMPase cell inh	HPGD block
COc1cccc(Nc2nc3ccc(C)cc3nc2-n2nc(C)cc2C)c1	x	x	x	x	n	x
Cc1ccc(NC(=O)COC(=O)CC2CCCC2)cc1Cl	x	22.4µM	n	n	x	x
CC(C)N(Cc1ccccc1)C(=O)CCS(=O)(=O)c1cc2c(cc1Cl)NC(=O)CO2	x	x	n	x	x	x
Cc1ccc(NC(=O)CCN2CCN(CCO)CC2)cc1C	x	x	x	x	n	x
CN1CCN(C(CNC(=O)C(=O)Nc2ccccc2)c2ccc3c(c2)OCO3)CC1 (centres undefined)	x	x	n	x	x	x
O=C(Nc1ccc2nc(SCCOc3ccccc3)sc2c1)c1ccc2c(c1)OCO2	x	x	n	x	x	x
Cc1ccc(C=Nc2ccccc2C(N)=O)o1	-93	u	n	u	x	u
CN(C)C(=S)Nn1c(-c2ccccc2)nc2ccccc2c1=O	n	n	n	n	x	n
CCOc1ccc(C(=O)CN2CCN(S(=O)(=O)c3ccc(F)cc3)CC2)cc1	n	20µM	n	n	n	n
O=[N+]([O-])c1cc(/C=N/O)ccc1N1CCCC1	x	11µM	u	n	x	x
CC(=O)Nc1ccc(NC(=S)Nc2ccccc2)cc1	n	n	n	n	n	n
Cc1cc(=O)oc(C)c1C(=O)OCC(=O)c1ccc(Br)cc1	-90	u	n	n	n	n
Cc1ccc(Nc2nc(CSc3nnc(-c4ccccc4C)n3C)cs2)cc1	-107	u	n	x	n	x
CCCCC(=O)Nc1nnn(CCC)n1	n	n	n	n	n	n
N#C/C(=C(/O)CSc1ccccn1)c1nc2ccccc2s1	x	8.9µM	x	n	x	x
O=[N+]([O-])c1ccc(S(=O)(=O)N2CCSC2c2ccco2)cc1 (centres undefined)	x	3.98µM	u	x	x	x
COc1ccc(OCC(=O)Nc2ccc(N3CCOCC3)cc2)c([N+](=O)[O-])c1	x	28µM	x	n	x	x
CC(C)(C)NC(=O)C(c1ccncc1)N(Cc1cccs1)C(=O)Cn1nnc(-c2cccs2)n1 (centres undefined)	n	4.47µM	n	n	n	n
C/C(=N/NS(C)(=O)=O)c1ccc2ccccc2c1	-103	n	n	n	n	n
CCOC(=O)COc1c(Br)cc(/C=C2\SC(=O)N(CC(=O)N3CCCC3)C2=O)cc1OC	n	22µM	n	n	n	n
CCN1C(=O)CC(C(=O)Nc2ccc(F)cc2)SC1=Nc1cccc(OC)c1 (centres undefined)	u	10µM	n	n	n	n
CC(=O)Oc1ccc(Oc2ccc(-c3noc(C)n3)cc2)cc1	n	n	u	n	n	n
CCS(=O)(=O)Nc1cccc(C2=NN(S(C)(=O)=O)C(c3ccccc3)C2)c1 (centres undefined)	x	u	n	n	x	x
CCCCN1C(=O)C2C3C=CC(C2C1=O)C1C2C(=O)N(CCCC)C(=O)C2C31 (centres undefined)	u	n	n	n	u	n
Cc1ccc(CC2SC(=Nc3ccccc3)N(c3ccccc3)C2=O)cc1 (centres undefined)	n	n	u	n	x	n
SMILES	PNC inhibitor	ALDH1A1 inh	Lamin A splicing	KinaseGlo FLuc	IMPase cell inh	HPGD block
O=C(/C=C/c1ccco1)NC(=S)Nc1ccccn1	n	u	n	n	n	16µM
Cc1ccccc1C(=O)Nc1ccc(-c2nc3ccc(C(=O)c4ccccc4)cc3[nH]2)cc1	n	u	u	n	n	u
CC1(C)CC(=O)C(C=Nc2ccc(O)cc2)=C(O)C1	n	u	n	n	n	n
CC(C)C[C@H](NC(=O)[C@H](CCC(N)=O)NC(=O)[C@H](CCCCN)NC(=O)[C@H](CCC(N)=O)NC(=O)[C@@H](N)CCC(=O)O)C(=O)N[C@@H](CCC(N)=O)C(=O)O	x	n	x	x	x	x
N#Cc1cc([N+](=O)[O-])ccc1NCCN1CCOCC1	x	n	n	n	x	x
OCCC1CN(Cc2c(O)ccc3ccccc23)CCN1CCc1ccccc1 (centres undefined)	x	11µM	u	n	x	x
COc1ccc(/C=c2\sc3nc(=O)c(C)nn3c2=O)c(OC)c1	x	22.4µM	n	n	x	x
O=C(O)CSc1ccc(N=C=S)cc1	x	n[13.5 µM]	x	n[7.66 µM]	x	n
CCOC(=O)c1c(NC(=O)C(Sc2ccccc2)c2ccccc2)sc(C(N)=O)c1C (centres undefined)	n	14µM	n	n	n	28µM
COc1cc(CN(C2CCCCC2C)S(=O)(=O)c2ccc(S(=O)(=O)NC3CC3)cc2)cc(OC)c1OC (centres undefined)	n	n	n	n	x	n
Brc1cc(Oc2cc(Br)c(Br)c(Br)c2Br)c(Br)c(Br)c1Br	x	n	x	x	x	n
O=C(c1ccc(Cl)cc1)[C@@H]1[C@@H]2C(=O)N(c3ccc(Cl)cc3)C(=O)[C@@H]2C2c3ccccc3C=NN21 (some centres undefined)	n	u	n	n	x	n
CCOC(=O)c1c(NC(=O)CN2CCOCC2)sc2c1CCCC2=O	n	u	n	n	n	n
CC(=O)Nc1nnc2n1CCS2	x	x	n	x	x	x
Cc1ccc2nc(NC(=O)c3ccc(Cn4cc(Cl)cn4)o3)sc2c1	-100	u	u	n	n	u
NCCC[C@@H](CC(=O)N[C@@H]1CCNC[C@H]1C(=O)N[C@H](CC(=O)N[C@@H](CCC(=O)O)CC(=O)O)Cc1ccccc1)NC(=O)C[C@H](CO)NC(=O)[C@@H]1CNCC[C@H]1N	x	n	x	n	x	n
CC(=O)c1ccc(NC(=O)CSc2ccc3nc(-c4ccccc4)cn3n2)cc1	x	x	n	x	x	x
Cc1ccccc1-c1nnc(SCc2ccccc2F)o1	n	n	u	n	n	16µM
CC1(C)CCC[C@@](C)([C@H]2CC[C@]3(C)[C@@H]2[C@H](O)C[C@@H]2[C@@]4(C)CC[C@H](O)C(C)(C)[C@@H]4[C@@H](O)C[C@]23C)O1	x	n	x	n	x	n
Cc1ccccc1NC(=O)CSc1nnc(Cc2ccccc2)o1	-100	n	n	n	n	n
Clc1cccc(N/N=C/c2ccc(N3CCOCC3)s2)c1	n	11µM	n	n	n	n
O=C1c2cccc(OCc3ccc(F)cc3)c2CCN1Cc1ccccc1	-82	n	u	n	n	n
Cc1ccc([N+](=O)[O-])cc1NC(=S)NC(=O)C(C)(C)C	n	4.5µM	n	n	n	7.1µM
COc1ccc(-n2[nH]c(C)cc2=O)cc1	u	3.16µM	u	n	u	n
S=c1nn[nH]n1C12CC3CC(CC(C3)C1)C2	n	2.82µM	n	n	n	u
COCC1=C2c3ccccc3[C@H](C[N+](=O)[O-])C(C(=O)OC)(C(=O)OC)C[C@@H]2n2c(=O)n(-c3ccccc3)c(=O)n2C1	x	n	x	n	x	n
CN(Cc1ccccc1)C(=O)c1nn2cccnc2c1Cl	x	u	x	n	x	x
COc1cccc(-c2ccc3ncnc(N4CCOCC4)c3c2)c1	x	n	u	x	x	x
